Sampled rows, rich in hits. Any-hit rate of the full collection: about 2.8%.
FXN GAA850 act: frataxin GAA850 promoter activation | activation, % at 6 µM | HEK293 lucGAA850 FXN promoter luciferase reporter, 24 h; percent of 10 µM SAHA response | AID 540364 | 360,000 compounds, 0.56% hits;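 active = activation above the average of all compounds screened plus 3 SD, cutoff fixed separately per campaign, cut at about 7.5% in these data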;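 note: 0% = DMSO wells and 100% = 10 µM SAHA wells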
MITF act: activators of MITF-driven TRPM1 promoter activity in SK-MEL-5 cells; activation, % at 12.5 µM; AID 588334; 300,000 compounds, 0.75% hits; SK-MEL-5 TRPM1-promoter luciferase, 24 h; % of positive control, neutral wells = 0;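 active = mean activation of at least 80% with every replicate also reaching 80%; inconclusive = mean reaches 80% but some replicate falls short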;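 note: 0% = neutral control wells and 100% = parthenolide positive control wells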
esBAF inh: inhibitors of esBAF chromatin remodeling in mouse ES cells | Bmi1-luciferase knock-in reporter, 24 h; 100% = twice the neutral-well signal | reporter increase, % at 12.5 µM | 350,000 compounds, 2% hits | AID 602393; in the data active = activation above about 40%; inconclusive = no clear call, values can overlap the other calls;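 note: 0% = median of the plate's neutral control wells and 100% = double that signal; a rise in the Bmi1 reporter signal indicates esBAF inhibition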
Wnt bcat act: Wnt/beta-catenin pathway activation | Wnt/beta-catenin reporter cell assay, activator, plate reader | 300,000 compounds, 1.2% hits | activation, % at 9.35 µM | AID 743398; in the data active = activation above about 30%, passing the limit was not always enough; inconclusive = no clear call, values can overlap the other calls;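 note: 0% = neutral control wells and 100% = positive control wells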
An asterisk follows results filed as active; ? = inconclusive; . = no result shown.

SMILES	FXN GAA850 act	MITF act	esBAF inh	Wnt bcat act
O=C(Nc1ccc(NC(=O)C2CCCCC2)nc1)c1cccs1	5	53	.	55*
COc1ccc(Nc2nc(-c3ccc(OC)cc3)cs2)cc1	5	94*	.	0
COc1c(OC(C)=O)ccc(/C=C/c2ccc3ccccc3n2)c1[N+](=O)[O-]	6	113*	31	26
O=C(Nc1ccccc1F)Nc1ccccc1F	4	41	56*	54*
O=C(C[C@@H]1CC[C@@H](NC(=O)CCN2CCCCC2)[C@H](CO)O1)NCc1ccc(Cl)c(Cl)c1	.	.	5	.
Cc1ccc(/C=C2\OC(=O)c3ccccc32)cc1	4	32	73*	22
CCc1ccc(C(=O)CCC(=O)Nc2ccc(OC)c(S(=O)(=O)N3CCCCC3)c2)cc1	0	-6	8	56*
O=C(NCCc1ccccc1)c1c(O)c2ccccc2[nH]c1=O	0	38	50*	5
Oc1ccccc1-c1cc(-c2ccc(F)cc2)n[nH]1	6	36	-6	53*
O=C(Cc1ccncc1)NCC[C@@H]1CC[C@@H](NC(=O)C2CC2)[C@@H](CO)O1	.	.	-3	.
CCC(=O)N[C@@H]1CC[C@@H](CC(=O)NCc2cc(F)cc(F)c2)O[C@H]1CO	.	.	4	.
CCCNC(=O)C[C@H]1C[C@@H]2c3cc(NC(=O)C4CCC4)ccc3O[C@@H]2[C@H](CO)O1	.	.	1	.
O=C(C[C@H]1C[C@H]2c3cc(NC(=O)Nc4ccc(C(F)(F)F)cc4)ccc3O[C@H]2[C@H](CO)O1)NCCc1ccccc1	.	.	0	.
Cc1ccccc1NC(=O)CNC(=O)c1ccc(C(F)(F)F)cc1	3	5	.	-1
CC(C#Cc1ccc2c(c1)COc1c3ccccc3nn1-2)OC(C)(C)C (centres undefined)	3	95*	104*	15
Cc1cc2nc(-c3ccc[nH]c3=O)n(Cc3cccc(F)c3)c2cc1C	3	-2	8	4
COc1ccc(-n2ncc3c(NCc4cccs4)ncnc32)cc1	1	?	107*	27
c1csc(Cc2nc3ccccc3[nH]2)c1	3	27	71*	18
O=C(CSc1ccccn1)Nc1ccc2c(c1)C(=O)c1ccccc1C2=O	6	95*	.	.
COCC#Cc1ccc2c(c1)O[C@H](CN(C)S(=O)(=O)c1cccc(F)c1)[C@@H](C)CN([C@H](C)CO)S2(=O)=O	.	.	7	.
O=C(NC(=S)Nc1cc(-c2nc3ccccc3[nH]2)ccc1Cl)c1ccc2c(c1)OCO2	2	-53	15	26
COc1ccc(S(=O)(=O)Nc2ccc3c(c2)C(=O)N([C@H](C)CO)C[C@H](C)[C@H](CN(C)S(=O)(=O)c2ccc(C)cc2)OCCCC[C@@H](C)O3)cc1	.	.	3	.
C[C@H](CO)N1C[C@H](C)[C@H](CN(C)C)Oc2c(NC(=O)Nc3ccc(C(F)(F)F)cc3)cccc2C1=O	.	.	2	.
COCC(=O)N(C)C[C@H]1Oc2cc(C#C[C@H](C)O)ccc2S(=O)(=O)N([C@H](C)CO)C[C@@H]1C	.	.	0	.
Cc1noc(C)c1S(=O)(=O)Nc1cccc2c1O[C@@H](CN(C)CC1CC1)[C@@H](C)CN([C@@H](C)CO)C2=O	.	.	1	.
SMILES	FXN GAA850 act	MITF act	esBAF inh	Wnt bcat act
C[C@H](CO)N1C[C@H](C)[C@H](CN(C)S(=O)(=O)c2ccccc2F)Oc2cc(C#Cc3cccc(F)c3)ccc2S1(=O)=O	.	.	6	.
C/C(=N/NC(=O)c1cc2ccccc2cc1O)C1C(=O)c2ccccc2C1=O	3	-5	51*	-3
O=C(Nc1ccc(Cl)cc1)Nc1ccccc1C(=O)NCc1ccco1	2	25	18	40*
CCc1ccc(C(O)c2ncc(-c3cccc(F)c3)[nH]2)cc1 (centres undefined)	2	.	87*	-2
O=C(O)CCCNC(=O)/C=C/c1ccco1	0	10	.	2
COc1cccc(OCc2cc(C(=O)N(C)C3CCOCC3)no2)c1	3	12	.	-1
Cc1ccc(NC(=O)c2cccs2)cc1	2	72	61*	-1
COc1ccc(S(=O)(=O)Nc2ccc3c(c2)C(=O)N([C@@H](C)CO)C[C@@H](C)[C@H](CN(C)Cc2ccc(Oc4ccccc4)cc2)O3)cc1	.	.	0	.
Clc1cccc2sc(-c3nnc(-c4ccccc4)o3)c(Cl)c12	4	35	44*	.
CSc1cccc(NC(=O)CNC(=O)c2ccc3c(c2)OCO3)c1	-1	7	10	-2
CN(C)c1ccc(NC(=O)c2ccc(N3CCOCC3)nc2)cc1	2	32	51*	9
CC(C(=O)N1CCOCCOCCOCCOCCOCC1)N1C(=O)c2ccccc2C1=O (centres undefined)	3	3	.	-1
Cc1ccc(C)n1-c1ccc(-c2nnco2)cc1	0	-2	.	.
N#Cc1c(-c2cccnc2)c2c([nH]c1=O)-c1ccccc1OC2	0	.	3	44*
Cc1cc(NC(=O)c2ccco2)ncc1NC(=O)Cc1ccccc1	2	59	45*	.
CO[C@@H]1CN(C)C(=O)c2cc(NC(C)=O)ccc2OC[C@H](C)N(C(=O)c2cnccn2)C[C@H]1C	.	.	0	.
CC(=Nc1cccc(C)c1)c1sc2ccccc2c1O	5	46	52*	.
O=C(N/N=C/c1ccccc1Cl)c1ccc(F)cc1	5	47	16	.
CCc1ccc(OCC(=O)O/N=C(\N)c2ccncc2)cc1	4	73	.	7
COc1ccccc1C(=O)N/C(N)=N/c1nc2ccccc2o1	4	27	51*	0
COCC(=O)N1C[C@@H](C)[C@@H](OC)CN(C)C(=O)c2ccc(NC(=O)Nc3ccccc3)cc2OC[C@@H]1C	.	.	4	.
Nc1nc(CSC(=S)N2CCOCC2)nc(Nc2ccccc2)n1	7	118*	.	45*
COCCN1CCN(C(=O)c2cc(COc3cc(C)ccc3C)on2)CC1	2	45	73*	1
Oc1ccc(C2C(c3ccccc3)=NN=C(c3ccc(Cl)cc3)N2O)c(O)c1 (centres undefined)	0	19	46*	3
COc1cccc(NC(=O)NCCC2=CCCCC2)c1	6	60	?	10
SMILES	FXN GAA850 act	MITF act	esBAF inh	Wnt bcat act
COc1ccc2cc(C3=CC(=O)CC(C)(C)C3=O)ccc2c1	4	.	124*	0
O=C(/C=C/c1ccoc1)c1ccccc1O	0	-6	.	0
C[C@@H]1CN([C@@H](C)CO)C(=O)c2cc(NC(=O)CCN3CCOCC3)ccc2O[C@H]1CN(C)Cc1ccc2c(c1)OCO2	.	.	-9	.
Cc1cccc(-c2noc(-c3ccc(Cl)cc3[N+](=O)[O-])n2)c1	7	71	.	43*
CC(C)NC(=O)Nc1ccc2c(c1)C(=O)N([C@H](C)CO)C[C@@H](C)[C@H](CN(C)C(=O)c1ccccc1)OCCCC[C@H](C)O2	.	.	0	.
Cc1ccc(N/C=C/C(=O)c2ccco2)c(O)c1	5	53	?	56*
CCOC(=O)C(Cc1c[nH]c2ccccc12)NC(=O)c1ccccc1Br (centres undefined)	2	.	74*	13
C[C@@H]1CN([C@H](C)CO)C(=O)c2cc(NC(=O)CCC(F)(F)F)ccc2O[C@@H]1CN(C)C(=O)Nc1ccc(F)cc1	.	.	-2	.
O=C(O)C[C@H]1C=C[C@@H](NC(=O)Nc2cc(F)ccc2F)[C@H](CO)O1	.	.	5	.
O=C(NCCN1CCCCC1)[C@H]1N[C@H]2c3ccc(-c4ccncc4)c(=O)n3C[C@H]2[C@@H]1CO	.	.	-6	.
CN(C)CC(=O)N[C@H]1CC[C@H](CCn2cc(C3CC3)nn2)O[C@@H]1CO	.	.	1	.
CCC(=O)N1C[C@H](C)[C@H](OC)CN(C)C(=O)c2cc(NC(=O)COC)ccc2OC[C@H]1C	.	.	-6	.
C[C@@H](NC(=O)[C@@H]1[C@@H](CO)[C@@H]2Cn3c(ccc(-c4cccnc4)c3=O)[C@@H]2N1C)c1ccccc1	.	.	0	.
COc1ccc2c(CN3CCCCCCC3)cc(=O)oc2c1	.	.	48*	1
O=C(CN(CCc1ccccc1)S(=O)(=O)c1ccc(Cl)cc1)N/N=C/c1ccc2c(c1)OCO2	-5	-4	.	34*

Compound activity (PubChem BioAssay)
